From PubChem BioAssay (NCATS)
Inconclusive results are not listed. Calls of active or inactive are those of the source. Unless noted, calls come from the whole dose curve; as a rule, active = well fitted curve in either direction with a large enough effect (not every such curve was filed as active); inconclusive = small, poorly fitted or top-dose-only effect, or another doubt; inactive = flat fitted curve, though single readings scatter.

Columns and labels:
[1] = target: Lysosomal acid glucosylceramidase (Homo sapiens) (UniProt P04062); assay: Glucocerebrosidase-p2 (AID 348; in the data active = potency below about 10 µM; note: potency is the fitted concentration of half-maximal effect); settings: purified GBA, blue fluorogenic substrate, 40 min
Procedure, shortened: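 Compounds titrated from 0.6 nM upwards against 0.2 nM enzyme in pH 5.9 citric acid/KH2PO4, taurocholate, tween-20; blue fluorogenic substrate 80 uM, 40 min room temperature, stopped and read Ex 365/Em 440 for AC50.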

[2] = AP1 Signaling Pathway (AID 357); settings: ME-180 AP-1-bla reporter, EGF-induced, beta-lactamase ratio, 5 h; at 7.69 µM (top of the series) unless noted;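 note: ME-180 reporter cells stimulated with EGF at its EC50 level; % is set by controls: 0 for no effect and ±100 for the full control effect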
Procedure, shortened: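 Titration-series screen for positive or negative modulators of EC50 EGF-induced signaling in ME-180 cells carrying an AP-1-driven beta-lactamase reporter. After 5 hours at 37 degrees Celsius, CCF4 460nm/530nm emission ratio gave %Activity; AC50 values derived.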

[3] = target: Cytochrome P450 1A2 (Homo sapiens) (UniProt P05177); assay: p450-cyp1a2 (AID 410; calls by dose curve; note: potency is the fitted concentration of half-maximal effect;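 for activity change, negative = inhibition: -100% = full effect of reference inhibitor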); settings: recombinant CYP1A2, luciferin-ME demethylation, luminescence; series mostly up to 11.4 µM
Procedure, shortened: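 Inhibition was calculated relative to 57 uM furafylline (full inhibition). The reaction used human CYP1A2 at 20nM with Luciferin-ME at its Km, 100uM, driven by an NADPH-regenerating system for 60 min at room temperature.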

[4] = Stat Signaling Pathway (AID 446); settings: ME-180 SIE beta-lactamase reporter, IL-6 stimulated, 5 h; at 7.69 µM (top of the series) unless noted;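 note: ME-180 cervical cancer cells given 40 pM IL-6 alongside compound; SIE-controlled beta-lactamase reporter measured as 460/530 nm FRET emission ratio; % is set by controls: 0 for no effect and ±100 for the full control effect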
Procedure, shortened: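 ME-180 SIE-bla cells; overnight plating; cpd + IL-6 40 pM, 5 h, 37 C; LiveBLAzer 2.5 h RT; 460/530 nm emission ratio. Normalized to 300 pM IL-6 and 125 nM JAK inhibitor controls.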

[5] = target: Mitogen-activated protein kinase 10 (Mus musculus) (UniProt Q61831); assay: JNK3 AlphaScreen Assay (AID 530); settings: JNK3 lysate, c-Jun phosphorylation; series mostly up to 11.4 µM;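 note: kinase came from lysate of stimulated human HepG2 cells; signal reports phosphorylation of biotinylated GST-cJun 1-79 at Ser73 with 10 µM ATP; % is set by controls: 0 for no effect and ±100 for the full control effect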
Procedure, shortened: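 qHTS format: compounds tested as titrations against IL-1beta/TNF-alpha-activated HepG2 lysate JNK3 with biotin-GST-cJun substrate and 10 uM ATP at room temperature. Loss of anti-phospho-cJun AlphaScreen signal indicates inhibition.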

[6] = target: 3',5'-cyclic-AMP phosphodiesterase 4B (Homo sapiens) (UniProt Q07343); assay: qHTS Assay for Inhibitors of PDE-IV (AID 607; active = well fitted activation curve with a large enough effect in the main read-out, with a control signal flat, not every such curve was filed as active; note: % of control where 0% means no effect); settings: HEK293 ACTOne CNG channel cells, membrane potential fluorescence; series mostly up to 22.9 µM
Procedure, shortened: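 ACTOne HEK293 cells carry a modified cAMP-gated CNG channel and express endogenous PDE4; plated 1000 cells/well, compounds up to 22.9 uM final. Membrane-potential dye fluorescence (ex 535/em 590) was read; parental cells received 10 uM forskolin + 100 uM RO 20-1724.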

[7] = target: Glucocorticoid receptor (Homo sapiens) (UniProt P04150); assay: GR-GFP Redistribution (AID 450;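 active = compounds whose dose series gives a full or clear partial fitted curve of increased nuclear translocation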; note: potency is the fitted concentration of half-maximal effect); settings: U2OS GR-GFP nuclear translocation, laser cytometry, 2 h
[8] = target: Glucocorticoid receptor (Homo sapiens) (UniProt P04150); assay: GR-EFC Redistribution (AID 451; calls by dose curve; note: potency is the fitted concentration of half-maximal effect); settings: CHO-K1 GR-EFC translocation, beta-gal luminescence, 2 h
Procedure, shortened: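 CHO-K1 cells expressing nuclear EA and GR-ED fragments of b-gal; compounds titrated up to 46 uM final, 2 h at 37 C. GR nuclear translocation read as complemented b-gal luminescence after 1 h RT detection.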

[9] = target: Cytochrome P450 2C9 (Homo sapiens) (UniProt P11712); assay: qHTS Assay for Inhibitors and Substrates of Cytochrome P450 2C9 (AID 883; active = well fitted curve in the direction sought with a large enough effect; an effect the other way counts as inactive or inconclusive; note: nearly all actives have a fitted effect of over 60% in size; note: potency is the fitted concentration of half-maximal effect; for activity change, negative = inhibition: % is set by controls: 0 for no effect and ±100 for the full control effect); settings: recombinant CYP2C9, luciferin-H luminescence, 60 min; series mostly up to 11.4 µM
Procedure, shortened: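 10nM CYP2C9 + 100uM Luciferin-H (=KM), 25mM KPO4; cpd 10 min 37C; NADPH regen, 60 min 37C; stop/detect with P450 Glo-Buffer 20 min; luminescence. Norm. to 57uM sulphaphenazole as full inhibition.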

[10] = target: Cytochrome P450 3A4 (Homo sapiens) (UniProt P08684); assay: qHTS Assay for Inhibitors and Substrates of Cytochrome P450 3A4 (AID 884; active = well fitted curve in the direction sought with a large enough effect; an effect the other way counts as inactive or inconclusive; note: potency is the fitted concentration of half-maximal effect; nearly all actives have a fitted effect of over 50% in size); settings: recombinant CYP3A4, Luciferin-PPXE luminescence; series mostly up to 57.1 µM
Procedure, shortened: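 20 nM human CYP3A4 with 25 uM Luciferin-PPXE (at KM) in 200 mM KPO4, preincubated 10 min with compound; NADPH regeneration started a 60 min RT reaction. Luciferin detected by luminescence, normalized to 57 uM ketoconazole as full inhibition.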

[11] = target: Cytochrome P450 3A4 (Homo sapiens) (UniProt P08684); assay: qHTS Assay for Activators of Cytochrome P450 3A4 (AID 885; active = well fitted curve in the direction sought with a large enough effect; an effect the other way counts as inactive or inconclusive; note: nearly all actives have a fitted effect of over 65% in size); settings: recombinant CYP3A4, Luciferin-PPXE luminescence, 60 min; series mostly up to 11.4 µM
Procedure, shortened: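 20nM CYP3A4 + 25uM Luciferin-PPXE (=KM), 200mM KPO4; cpd 10 min RT; NADPH regen, 60 min RT; stop w/ detection buffer, 20 min; luminescence. Normalized to 57 uM ketoconazole.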

[12] = target: Cytochrome P450 2D6 (Homo sapiens) (UniProt P10635); assay: qHTS Assay for Inhibitors and Substrates of Cytochrome P450 2D6 (AID 891; active = well fitted curve in the direction sought with a large enough effect; an effect the other way counts as inactive or inconclusive; note: nearly all actives have a fitted effect of over 60% in size; note: potency is the fitted concentration of half-maximal effect); settings: recombinant CYP2D6, luciferin-ME EGE luminescence; series mostly up to 11.4 µM
Procedure, shortened: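 Human CYP2D6 (5 nM) with 30 uM Luciferin-ME EGE (at Km) in 100 mM KPO4, compound preincubated 10 min, then NADPH regeneration system for 60 min at room temperature. Luciferin read by luminescence; normalized to 1.43 uM quinidine.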

[13] = target: Cytochrome P450 2C19 (Homo sapiens) (UniProt P33261); assay: qHTS Assay for Inhibitors and Substrates of Cytochrome P450 2C19 (AID 899; active = well fitted curve in the direction sought with a large enough effect; an effect the other way counts as inactive or inconclusive; note: nearly all actives have a fitted effect of over 60% in size; note: potency is the fitted concentration of half-maximal effect); settings: recombinant CYP2C19, luciferin-H EGE luminescence; series mostly up to 11.4 µM
Procedure, shortened: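 Luminescent read-out of luciferin formed from Luciferin-H EGE (10uM, equal to KM). Enzyme 5nM in 50mM KPO4; compound added, 10 min at 37C, then NADPH regenerating system for 60 min at 37C. Full inhibition defined by 57uM ketoconazole.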

Sequence of Cytochrome P450 2D6 (Homo sapiens) (P10635 whole entry, looked up): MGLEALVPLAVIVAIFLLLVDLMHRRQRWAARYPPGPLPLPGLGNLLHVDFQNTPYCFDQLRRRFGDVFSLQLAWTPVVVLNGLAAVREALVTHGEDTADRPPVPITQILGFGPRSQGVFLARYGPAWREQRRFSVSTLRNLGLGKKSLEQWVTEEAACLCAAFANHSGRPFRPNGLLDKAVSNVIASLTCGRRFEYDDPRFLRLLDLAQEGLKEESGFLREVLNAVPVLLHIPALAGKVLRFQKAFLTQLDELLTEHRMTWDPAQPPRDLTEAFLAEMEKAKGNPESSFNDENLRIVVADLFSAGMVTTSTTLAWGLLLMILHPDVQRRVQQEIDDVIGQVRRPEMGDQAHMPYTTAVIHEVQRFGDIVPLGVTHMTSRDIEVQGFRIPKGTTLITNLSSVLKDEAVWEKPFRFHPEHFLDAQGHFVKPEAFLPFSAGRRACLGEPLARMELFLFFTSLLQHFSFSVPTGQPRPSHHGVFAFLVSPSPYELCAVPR
Sequence of Cytochrome P450 3A4 (Homo sapiens) (P08684 whole entry, looked up): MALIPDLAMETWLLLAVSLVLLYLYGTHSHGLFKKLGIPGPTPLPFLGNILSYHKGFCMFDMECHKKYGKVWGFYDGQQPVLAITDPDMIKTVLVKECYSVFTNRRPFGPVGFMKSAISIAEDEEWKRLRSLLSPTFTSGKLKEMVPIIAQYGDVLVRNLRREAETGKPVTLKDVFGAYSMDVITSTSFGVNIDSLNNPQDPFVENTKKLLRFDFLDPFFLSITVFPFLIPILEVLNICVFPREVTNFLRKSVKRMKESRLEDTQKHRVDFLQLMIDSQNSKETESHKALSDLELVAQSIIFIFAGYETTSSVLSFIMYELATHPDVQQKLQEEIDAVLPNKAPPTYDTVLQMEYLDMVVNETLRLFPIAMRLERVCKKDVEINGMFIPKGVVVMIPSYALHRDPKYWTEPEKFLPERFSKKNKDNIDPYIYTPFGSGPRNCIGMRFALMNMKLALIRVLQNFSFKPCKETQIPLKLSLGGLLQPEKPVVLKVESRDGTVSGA
Sequence of Lysosomal acid glucosylceramidase (Homo sapiens) (P04062 whole entry, looked up): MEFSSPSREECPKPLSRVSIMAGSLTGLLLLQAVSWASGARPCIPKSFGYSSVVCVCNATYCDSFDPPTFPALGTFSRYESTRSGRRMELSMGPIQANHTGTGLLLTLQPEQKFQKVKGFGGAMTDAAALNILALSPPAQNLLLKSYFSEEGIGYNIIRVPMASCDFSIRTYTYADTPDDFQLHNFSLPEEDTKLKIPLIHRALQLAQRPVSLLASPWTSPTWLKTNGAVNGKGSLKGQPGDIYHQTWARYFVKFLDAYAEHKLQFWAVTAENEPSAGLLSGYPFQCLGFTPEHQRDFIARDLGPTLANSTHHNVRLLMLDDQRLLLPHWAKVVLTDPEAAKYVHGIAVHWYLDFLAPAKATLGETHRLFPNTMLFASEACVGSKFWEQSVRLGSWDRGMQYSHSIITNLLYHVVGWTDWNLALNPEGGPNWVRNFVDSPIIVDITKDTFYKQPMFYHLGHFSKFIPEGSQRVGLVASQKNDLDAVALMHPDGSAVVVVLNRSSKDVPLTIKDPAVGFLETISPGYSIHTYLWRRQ
Sequence of Cytochrome P450 1A2 (Homo sapiens) (P05177 whole entry, looked up): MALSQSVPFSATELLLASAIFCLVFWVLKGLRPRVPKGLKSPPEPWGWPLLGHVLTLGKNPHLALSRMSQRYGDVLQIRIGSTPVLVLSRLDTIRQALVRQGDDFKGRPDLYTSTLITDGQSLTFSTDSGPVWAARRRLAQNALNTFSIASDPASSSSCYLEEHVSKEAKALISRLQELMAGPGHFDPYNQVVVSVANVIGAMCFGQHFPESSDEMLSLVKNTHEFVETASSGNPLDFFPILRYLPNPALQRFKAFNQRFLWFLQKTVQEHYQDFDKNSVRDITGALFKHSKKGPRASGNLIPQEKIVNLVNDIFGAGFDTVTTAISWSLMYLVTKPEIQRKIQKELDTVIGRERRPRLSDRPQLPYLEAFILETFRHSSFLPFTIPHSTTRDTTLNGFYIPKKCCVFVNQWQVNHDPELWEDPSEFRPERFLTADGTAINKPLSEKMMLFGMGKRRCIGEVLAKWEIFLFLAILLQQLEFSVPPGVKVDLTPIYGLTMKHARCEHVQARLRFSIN
Sequence of Cytochrome P450 2C19 (Homo sapiens) (P33261 whole entry, looked up): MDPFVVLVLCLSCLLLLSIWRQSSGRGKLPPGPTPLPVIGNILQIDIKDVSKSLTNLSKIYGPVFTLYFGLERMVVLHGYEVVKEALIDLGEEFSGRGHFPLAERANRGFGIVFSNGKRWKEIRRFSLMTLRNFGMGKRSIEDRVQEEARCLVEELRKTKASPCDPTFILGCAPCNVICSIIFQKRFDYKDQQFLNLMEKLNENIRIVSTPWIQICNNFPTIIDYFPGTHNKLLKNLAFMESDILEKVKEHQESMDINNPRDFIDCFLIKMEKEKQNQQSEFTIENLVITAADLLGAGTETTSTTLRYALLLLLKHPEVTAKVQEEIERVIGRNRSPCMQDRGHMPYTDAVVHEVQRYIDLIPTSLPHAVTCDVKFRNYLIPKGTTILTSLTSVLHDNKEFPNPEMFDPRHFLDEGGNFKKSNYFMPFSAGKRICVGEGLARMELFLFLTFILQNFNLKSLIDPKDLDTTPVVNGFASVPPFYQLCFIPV
Sequence of 3',5'-cyclic-AMP phosphodiesterase 4B (Homo sapiens) (Q07343 whole entry, looked up): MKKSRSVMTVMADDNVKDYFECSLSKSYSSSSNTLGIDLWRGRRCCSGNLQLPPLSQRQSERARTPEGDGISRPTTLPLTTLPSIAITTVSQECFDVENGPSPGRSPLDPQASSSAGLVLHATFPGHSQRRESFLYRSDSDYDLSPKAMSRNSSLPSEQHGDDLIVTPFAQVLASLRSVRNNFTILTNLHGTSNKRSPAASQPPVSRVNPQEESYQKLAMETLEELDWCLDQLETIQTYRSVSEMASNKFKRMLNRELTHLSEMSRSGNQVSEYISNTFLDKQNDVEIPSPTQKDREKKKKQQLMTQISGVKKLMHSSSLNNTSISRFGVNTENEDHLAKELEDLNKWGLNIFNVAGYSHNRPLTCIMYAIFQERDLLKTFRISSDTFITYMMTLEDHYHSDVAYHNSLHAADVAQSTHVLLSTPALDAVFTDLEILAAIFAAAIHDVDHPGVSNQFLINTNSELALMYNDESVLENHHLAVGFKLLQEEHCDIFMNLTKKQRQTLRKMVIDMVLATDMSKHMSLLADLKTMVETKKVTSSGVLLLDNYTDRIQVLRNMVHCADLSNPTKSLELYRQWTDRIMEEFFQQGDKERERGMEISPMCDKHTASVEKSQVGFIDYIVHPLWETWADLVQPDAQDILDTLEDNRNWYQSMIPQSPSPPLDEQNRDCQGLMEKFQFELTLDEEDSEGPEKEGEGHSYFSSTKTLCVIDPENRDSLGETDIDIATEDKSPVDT
Sequence of Glucocorticoid receptor (Homo sapiens) (P04150 whole entry, looked up, the tested form may be a part): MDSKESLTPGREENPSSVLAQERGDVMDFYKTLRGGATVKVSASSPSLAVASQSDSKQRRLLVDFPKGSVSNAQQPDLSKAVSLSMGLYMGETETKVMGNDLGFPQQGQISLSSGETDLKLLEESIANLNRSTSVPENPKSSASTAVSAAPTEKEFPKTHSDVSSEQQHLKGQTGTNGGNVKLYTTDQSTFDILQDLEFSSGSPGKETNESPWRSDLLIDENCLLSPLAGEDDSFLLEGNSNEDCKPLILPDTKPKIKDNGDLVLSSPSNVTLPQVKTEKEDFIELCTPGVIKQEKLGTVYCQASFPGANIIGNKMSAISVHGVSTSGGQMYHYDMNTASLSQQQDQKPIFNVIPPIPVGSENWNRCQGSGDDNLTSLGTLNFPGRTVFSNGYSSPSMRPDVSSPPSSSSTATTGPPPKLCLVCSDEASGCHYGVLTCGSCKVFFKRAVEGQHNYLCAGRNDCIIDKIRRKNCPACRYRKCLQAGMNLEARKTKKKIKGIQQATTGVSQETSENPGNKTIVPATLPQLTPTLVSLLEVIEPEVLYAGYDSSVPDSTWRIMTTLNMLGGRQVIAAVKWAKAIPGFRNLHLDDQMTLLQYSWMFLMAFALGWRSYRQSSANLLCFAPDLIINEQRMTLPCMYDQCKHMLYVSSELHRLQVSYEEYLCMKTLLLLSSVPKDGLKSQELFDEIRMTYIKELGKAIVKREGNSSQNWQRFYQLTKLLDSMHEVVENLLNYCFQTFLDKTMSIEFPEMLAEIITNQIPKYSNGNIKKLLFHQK
Sequence of Cytochrome P450 2C9 (Homo sapiens) (P11712 whole entry, looked up): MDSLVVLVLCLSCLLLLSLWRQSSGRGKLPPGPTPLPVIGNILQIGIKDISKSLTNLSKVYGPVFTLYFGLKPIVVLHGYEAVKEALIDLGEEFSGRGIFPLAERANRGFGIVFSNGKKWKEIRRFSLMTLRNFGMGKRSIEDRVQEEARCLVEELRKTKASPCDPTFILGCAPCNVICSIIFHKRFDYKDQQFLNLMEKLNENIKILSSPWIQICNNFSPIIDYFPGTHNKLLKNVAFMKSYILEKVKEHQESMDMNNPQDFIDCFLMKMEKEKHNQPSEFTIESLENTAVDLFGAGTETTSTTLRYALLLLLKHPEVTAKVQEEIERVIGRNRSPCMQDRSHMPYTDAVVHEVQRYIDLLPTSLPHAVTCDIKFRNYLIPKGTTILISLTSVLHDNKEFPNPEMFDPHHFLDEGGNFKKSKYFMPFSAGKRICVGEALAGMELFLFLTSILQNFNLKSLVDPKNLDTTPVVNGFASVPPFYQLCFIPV

O=C=Nc1ccc(Cc2ccc(N=C=O)cc2)cc1 (tested in a mixture with another compound)
active: Potency [3] 5.01 µM
inactive: Potency [1] > 11.4 µM | activity change, negative = inhibition [2] -8.4% | activity, negative = inhibition [4] -1.09% | Potency [5] | Potency [6]

Nc1ncnc2c1ncn2[C@H]1O[C@@H](C(=O)O)[C@@H](O)[C@H]1O
inactive: Potency [1] > 11.4 µM | activity change, negative = inhibition [2] 17.5% | Potency [3] | activity, negative = inhibition [4] 6.21% | Potency [7] > 46 µM | Potency [5] | Potency [6]

c1ccc(SCCc2ccncc2)cc1
inactive: Potency [1] > 11.4 µM | activity change, negative = inhibition [2] 9.37% | activity, negative = inhibition [4] -2.72% | Potency [7] > 46 µM | Potency [8] > 9.22 µM | Potency [6] | Potency [11]
active: Potency [3] 0.2 µM | Potency [9] 1.26 µM | Potency [10] 2.51 µM | Potency [12] 1.26 µM | Potency [13] 0.794 µM

Cc1cc(O)c(C(C)C)cc1N=Cc1ccccc1O
inactive: Potency [1] > 11.4 µM | activity change, negative = inhibition [2] 7.1% | Potency [7] > 46 µM | Potency [8] > 9.22 µM | Potency [5] | Potency [6] | Potency [11]
active: Potency [3] 1.58 µM | Potency [9] 0.631 µM | Potency [10] 3.16 µM

Nc1cccc2nsnc12
inactive: Potency [1] > 11.4 µM | activity change, negative = inhibition [2] 20.1% | activity change, negative = inhibition [3] -15.3% [at 2.29 µM] | activity, negative = inhibition [4] 2.62% | Potency [7] > 46 µM | Potency [8] > 9.22 µM | Potency [6] | Potency [9] | Potency [12] | Potency [13]

CN1CCN(c2ncc3nc(-c4cccs4)c(=O)n(C[C@H]4CCCO4)c3n2)CC1
active: Potency [3] 12.6 µM
inactive: Potency [1] > 11.4 µM | activity change, negative = inhibition [2] 19.1% | Potency [7] > 9.22 µM | Potency [8] > 46 µM | Potency [5]

O=C1[C@@H]2[C@@H](C(=O)N1c1ccc(OCc3ccccc3)cc1)[C@@H]1c3ccccc3[C@@H]2[n+]2ccccc21
inactive: Potency [1] > 11.4 µM | activity change, negative = inhibition [2] -1.52% | Potency [3] | Potency [7] > 46 µM | Potency [8] > 9.22 µM | Potency [5] | Potency [6]

c1ccc(C[n+]2cccc(-c3cc4ccccc4[nH]3)c2)cc1
inactive: Potency [1] > 11.4 µM | activity change, negative = inhibition [2] 2.74% | activity, negative = inhibition [4] -0.473% | Potency [8] > 9.22 µM | Potency [5] | Potency [6]
active: Potency [3] 1.26 µM | Potency [12] 1.26 µM

O=[N+]([O-])c1ccc(C2=Nn3c(nnc3-c3ccc(Cl)cc3)SC2)o1
inactive: Potency [1] > 11.4 µM | activity change, negative = inhibition [2] 22.7% | activity, negative = inhibition [4] -6.24% | Potency [7] > 46 µM | Potency [8] > 9.22 µM | Potency [5] | Potency [6]
active: Potency [3] 0.158 µM | Potency [13] 2.51 µM

CN(C)S(=O)(=O)c1ccc(Nc2ccc(O)c3c2C(=O)c2c([N+](=O)[O-])ccc(O)c2C3=O)cc1
active: Potency [3] 0.126 µM
inactive: Potency [1] > 11.4 µM | activity change, negative = inhibition [2] -13.4% | activity, negative = inhibition [4] 23.6% | Potency [7] > 46 µM | Potency [8] > 9.22 µM | Potency [6] | Potency [11]

NS(=O)(=O)c1ccc(N=Nc2nc3[nH]cnc(=S)c3[nH]2)cc1
active: Potency [3] 6.31 µM
inactive: Potency [1] > 11.4 µM | activity change, negative = inhibition [2] 2.31% | activity, negative = inhibition [4] 14.2% | Potency [7] > 46 µM | Potency [5] | Potency [6]

Clc1ccccc1NN(Cc1ccccn1)c1ccccc1Cl
active: Potency [13] 3.98 µM
inactive: Potency [1] > 11.4 µM | activity change, negative = inhibition [2] -10% | activity change, negative = inhibition [3] -22.4% [at 2.29 µM] | activity, negative = inhibition [4] -11% | Potency [7] > 46 µM | Potency [8] > 9.22 µM | Potency [5] | Potency [6]

Nc1ccccc1S[C@@H](C[N+](=O)[O-])c1ccc2c(c1)OCO2
active: Potency [3] 0.631 µM | Potency [12] 3.98 µM | Potency [13] 1.58 µM
inactive: Potency [1] > 11.4 µM | activity change, negative = inhibition [2] 11.2% | activity, negative = inhibition [4] -19.6% | Potency [7] > 46 µM | Potency [8] > 9.22 µM | Potency [5] | Potency [11]

O=C(c1cc(C(F)(F)F)cc(C(F)(F)F)c1)N1CCC[C@@]2(CCN(Cc3ccccc3)C2)C1
inactive: Potency [1] > 11.4 µM | activity change, negative = inhibition [2] 2.92% | activity, negative = inhibition [4] 7.65% | Potency [8] > 46 µM | Potency [5] | Potency [6] | Potency [11]
active: Potency [3] 25.1 µM | Potency [10] 5.01 µM

OC[C@@H]1O[C@@H](n2cnc3c(SCc4ccccc4)ncnc32)[C@@H](O)[C@H]1O
inactive: Potency [1] > 11.4 µM | activity change, negative = inhibition [2] 3.13% | activity change, negative = inhibition [3] -17.2% [at 2.29 µM] | Potency [7] > 46 µM | Potency [8] > 9.22 µM | Potency [5] | Potency [6]

Oc1ccc(Cc2cc(Cl)cc(Cl)c2O)cc1Cl
active: Potency [3] 1.58 µM | Potency [9] 0.199 µM
inactive: Potency [1] > 11.4 µM | activity change, negative = inhibition [2] -21.8% | activity, negative = inhibition [4] -9.97% | Potency [7] > 46 µM | Potency [5] | Potency [6] | Potency [11]
